Results reported in the supplement of paper PMC3898565.
Several values for one entry are separate records, joined by “and”; a condition that tells them apart may be missing. Equal entries are not always repeated. Structures can show the parent of a compound that is named as a salt. ± gives the uncertainty stated by the source.
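Note: viable cell number estimated from Alamar Blue fluorescence read at 560/90, part of a single-dose primary screen of an FDA-approved drug library.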

These compounds were tested on U87 (assay: cell viability relative to vehicle control; higher = less growth inhibition (less active)). Details: 10 µM; 72 h.
Work on `C[N+]1(CCC(C(N)=O)(c2ccccc2)c2ccccc2)CCCCC1` yielded a cell viability of 102 ± 1.4%.
`CCCCC/C=C\C/C=C\C/C=C\C/C=C\CCCC(=O)Nc1ccc(O)cc1` showed a cell viability of 100.5 ± 0.91%.
In the case of `C=C(C)CN1CC[C@]23c4c5ccc(O)c4O[C@H]2c2[nH]c4ccccc4c2C[C@@]3(O)C1C5`, the cell viability is reported as 101 ± 1.4%.
With `CCCCCCCCCOc1ccc2[nH]cc(CCN)c2c1` [5-Nonyloxytryptamine] the cell viability was 37.1 ± 1.2%.
Compound `CC(C)CC(N(C)C)C1(c2ccc(Cl)cc2)CCC1` (stereo not given) [Sibutramine] has a cell viability of 111.8 ± 0.39%.
For `CC(NC(C)(C)C)C(=O)c1cccc(Cl)c1` (stereo not given), the cell viability was 105% and 107%.
For `C[C@]12CC[C@H](O)CC1=CC[C@@H]1[C@@H]2CC[C@]2(C)C(=O)CC[C@@H]12`, the cell viability was 116 ± 9.3%.
Compound `CS(=O)(=O)Nc1ccc(Cc2noc(-c3ccc4[nH]cc(CCN)c4c3)n2)cc1` has a cell viability of 106 ± 1.2%.
For `NCCc1ccccn1`, the cell viability was 104 ± 1.4%.
`CN1CC[C@]2(c3cccc(O)c3)Cc3nc4ccccc4cc3C[C@H]2C1` was tested, and the cell viability was 103 ± 1.4%.
Work on `C[C@]12CC[C@H](O)CC1=CC[C@@H]1[C@@H]2CC[C@@]2(C)[C@H]1CC[C@]2(C)O` yielded a cell viability of 127 ± 3.6%.
Compound `CNC1=Nc2ccc(Cl)cc2C(c2ccccc2)=[N+]([O-])C1` has a cell viability of 104 ± 1.7%.
`CNCC(O)c1ccc(O)cc1` (stereo not given) gave a cell viability of 107 ± 4.5%.
Compound `COc1ccc(CCN)cc1OC` [Homoveratrylamine] has a cell viability of 104 ± 1.1%.
`CNC(=O)Oc1ccc2c(c1)[C@]1(C)CCN(C)[C@@H]1N2C` [Physostigmine] gave a cell viability of 93 ± 1.4%.
`CN1C(=O)COc2c(C(=O)NC3CN4CCC3CC4)cc(Cl)cc21` (stereo not given) [Azasetron] showed a cell viability of 103 ± 1.1%.
`CN1C(=O)CN=C(c2ccccc2)c2cc(Cl)ccc21` [Diazepam] showed a cell viability of 98.6 ± 2.1%.
In the case of `NC(=O)C[S+]([O-])C(c1ccccc1)c1ccccc1` (stereo not given) [Modafinil], the cell viability is reported as 107 ± 1.4%.
`O=c1c2ccccc2[se]n1-c1ccccc1` was tested, and the cell viability was 107 ± 1.6%.
Work on `COc1ccc2[nH]cc(CCN)c2c1` [5-Methoxytryptamine] yielded a cell viability of 109 ± 1.3%.
`CC[C@@H]1C=CC=CC[C@H](C)[C@@H](O)[C@@H](C)C(=O)[C@H](C)[C@@H](O)[C@H](C)C(=O)[C@H](C)[C@@H](O)[C@H](C)C=CC(=O)O[C@H]2[C@@H](C)[C@@H](CC1)O[C@@]1(CC[C@@H](C)[C@@H](C[C@H](C)O)O1)[C@@H]2C` gave a cell viability of 109 ± 11%.
Work on `COc1ccc2c(c1)[C@]13CCCC[C@@H]1[C@H](C2)N(C)CC3` [d-3-Methoxy-N-methylmorphinan hydrobromide] yielded a cell viability of 103 ± 1.2%.
`CNC1CC(c2ccc(Cl)c(Cl)c2)c2ccccc21` (stereo not given) [Indatraline] was tested, and the cell viability was 99.93 ± 0.57%.
`Oc1ccc2c3c1O[C@H]1c4[nH]c5ccccc5c4C[C@@]4(O)[C@@H](C2)N(CC2CC2)CC[C@]314` [Naltrindole] showed a cell viability of 105 ± 3%.
In the case of `C=C1C[C@@H]2[C@H](CC[C@]3(C)C(=O)CC[C@@H]23)[C@@]2(C)C=CC(=O)C=C12`, the cell viability is reported as 107 ± 2.5%.
Compound `CC[C@]1(O)CC[C@H]2[C@@H]3CCC4=CCCC[C@@H]4[C@H]3CC[C@@]21C` [Ethylestrenol] has a cell viability of 101.7 ± 0.91%.
`c1cncc([C@@H]2CCCN2)c1` [Nornicotine] showed a cell viability of 111 ± 3.4%.
In the case of `C[C@]12CC[C@H]3[C@@H](CCC4=CC(=O)CC[C@@]43C)[C@@H]1CC[C@@H]2O` [Testosterone], the cell viability is reported as 107 ± 1.6%.
For `Oc1ccc2c3c1O[C@H]1[C@@H](O)CC[C@@]4(O)[C@@H](C2)N(CC2CCC2)CC[C@]314` [Nalbuphine], the cell viability was 99.2 ± 7.3%.
Work on `C[C@]12CCC(=O)C[C@@H]1CC[C@@H]1[C@@H]2CC[C@@]2(C)[C@H]1CC[C@]2(C)O` [Mestanolone] yielded a cell viability of 105.6 ± 0.93%.
With `COC(=O)N1CCN(C(=O)Cc2ccc(Cl)c(Cl)c2)C(CN2CCCC2)C1` (stereo not given) the cell viability was 105 ± 2.6%.
For `CC(O)(CS(=O)(=O)c1ccc(F)cc1)C(=O)Nc1ccc(C#N)c(C(F)(F)F)c1` (stereo not given), the cell viability was 103 ± 1.5%.
`C[C@H]1CCC[C@H](O)CCCCCc2cc(O)cc(O)c2C(=O)O1` showed a cell viability of 107 ± 2.7%.
For `C[C@]12CC[C@H]3[C@@H](CCC4=CC(=O)CC[C@@H]43)[C@@H]1CC[C@@H]2O` [Nandrolone], the cell viability was 101.5 ± 0.8%.
Work on `CC(=O)O[C@H]1C[C@@H]2CC[C@@H]3[C@H](CC[C@@]4(C)[C@H]3C[C@H]([N+]3(C)CCCCC3)[C@@H]4OC(C)=O)[C@@]2(C)C[C@@H]1[N+]1(C)CCCCC1` [Pancuronium] yielded a cell viability of 103.79 ± 0.081%.
